The full data set covers some 8,800 targets. This sample favours those with a hit. About 0.5% of all pairs of compound and target were hits.
How the values were obtained:
Test in all cases: log2 fold change, soluble protein after heating vs DMSO (PISA); higher = thermal stabilisation; K562 lysate, 10 uM; active = over 0.2 and 3.5 SD of the protein, either way, in both replicates (recomputed)
[1] = compound: CN1CC[C@H](c2c(O)cc(O)c3c(=O)cc(-c4ccccc4Cl)oc23)[C@H](O)C1 [alvocidib]
In short: (§1)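 The values are log-two fold changes in thermal stability compared with solvent controls and come from duplicates. They were obtained by TMTpro 16plex LC-MS/MS, with channel sums equalised, on the supernatant after 21,000xg for 90 min. That supernatant came from crude K562 extract at 1 mg/mL protein treated with 10 μM compound for 30 min, heated for 3 min across 48°C-58°C, pooled and brought to 0.5% NP-40 at 4°C.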

[2] = compound: CN1CCc2c(c3ccccc3n2Cc2ccc(C(=O)NO)cc2)C1 [Tubastatin A]
In short: as §1

[3] = compound: CNC(=O)C1=CC=CC=C1NC2=NC(=NC=C2Cl)NC3=C(C=C(C=C3)N4CCOCC4)OC
In short: as §1

[4] = compound: CNc1nc(-c2ccc3c(N)n[nH]c3c2)cc(N2C[C@@H](C(=O)NC3CCCCC3)CC[C@H]2C)n1
In short: as §1

[5] = compound: COc1cc(Nc2ncc3c(n2)-c2ccc(Cl)cc2C(c2c(F)cccc2OC)=NC3)ccc1C(=O)O [alisertib]
In short: as §1

[6] = compound: COc1cc2nc(-c3cc(F)ccc3O)nc(N[C@@H]3CNC[C@H]3C(C)(C)O)c2cc1OC
In short: as §1

[7] = compound: COc1cc2ncnc(Nc3ccc(F)c(Cl)c3)c2cc1OCCCN1CCOCC1 [gefitinib]
In short: as §1

[8] = compound: CS(=O)(=O)CCNCc1ccc(-c2ccc3ncnc(Nc4ccc(OCc5cccc(F)c5)c(Cl)c4)c3c2)o1 [lapatinib]
In short: as §1

[9] = compound: CS(=O)(=O)N1CCN(Cc2cc3nc(-c4cccc5[nH]ncc45)nc(N4CCOCC4)c3s2)CC1 [pictilisib]
In short: as §1

[10] = compound: C[C@@H](Oc1cc(-c2cnn(C3CCNCC3)c2)cnc1N)c1c(Cl)ccc(F)c1Cl [crizotinib]
In short: as §1

[11] = compound: C[C@H](C1=CC=C(C=C1)C(=O)NC2=C3C=CNC3=NC=C2)N
In short: as §1

[12] = compound: C[C@H](Nc1ncnc2nc[nH]c12)c1cc2cccc(Cl)c2c(=O)n1-c1ccccc1 [duvelisib]
In short: as §1

[13] = compound: Cc1cc(Nc2cc(CN3CCOCC3)c3nc(C)c(Cc4ccc(Cl)cc4F)n3n2)n[nH]1 [gandotinib]
In short: as §1

[14] = compound: Cc1ccc(-n2nc(C(C)(C)C)cc2NC(=O)Nc2ccc(OCCN3CCOCC3)c3ccccc23)cc1 [doramapimod]
In short: as §1

[15] = compound: Cc1ccc(NC(=O)c2ccc(CN3CC[C@H](N(C)C)C3)c(C(F)(F)F)c2)cc1Nc1nccc(-c2cncnc2)n1 [bafetinib]
In short: as §1

[16] = compound: Cc1cccc(CC(=O)N2CCc3c2ccc(-c2cn(C)c4ncnc(N)c24)c3F)n1
In short: as §1

[17] = compound: CNC(=O)c1ccc(Nc2ncc(C(F)(F)F)c(NCc3nccnc3N(C)S(C)(=O)=O)n2)cc1 [defactinib]
In short: as §1

[18] = compound: COC(=O)N[C@@H](C)CNc1nccc(-c2cn(C(C)C)nc2-c2cc(Cl)cc(NS(C)(=O)=O)c2F)n1 [encorafenib]
In short: as §1

[19] = compound: COC(=O)[C@H](CCSC)NC(=O)C1=C(C=C(C=C1)NC[C@H](CS)N)C2=CC=CC=C2
In short: as §1

[20] = compound: Cc1cc(Nc2cc(N3CCN(C)CC3)nc(Sc3ccc(NC(=O)C4CC4)cc3)n2)n[nH]1 [tozasertib]
In short: as §1

Measured: log2 fold change

PRADC1 (UniProt Q9BSG0)
Chain of UniProt Q9BSG0 (Q9BSG0 whole entry, looked up): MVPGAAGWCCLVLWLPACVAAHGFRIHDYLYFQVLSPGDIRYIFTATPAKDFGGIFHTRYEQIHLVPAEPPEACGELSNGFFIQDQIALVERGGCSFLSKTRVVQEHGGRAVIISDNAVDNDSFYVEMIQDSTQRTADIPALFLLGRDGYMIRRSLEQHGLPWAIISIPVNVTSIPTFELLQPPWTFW
inactive: [1] -0.141 | [2] 0.04 | [3] -0.126 | [4] 0.059 | [5] 0.109 | [6] 0.212 | [7] -0.071 | [8] -0.088 | [9] 0.091 | [10] 0.075 | [11] 0.166 | [12] -0.069 | [13] -0.002 | [14] -0.041 | [15] -0.149 | [16] -0.087

PRIMPOL (UniProt Q96LW4)
Chain of UniProt Q96LW4 (Q96LW4 whole entry, looked up): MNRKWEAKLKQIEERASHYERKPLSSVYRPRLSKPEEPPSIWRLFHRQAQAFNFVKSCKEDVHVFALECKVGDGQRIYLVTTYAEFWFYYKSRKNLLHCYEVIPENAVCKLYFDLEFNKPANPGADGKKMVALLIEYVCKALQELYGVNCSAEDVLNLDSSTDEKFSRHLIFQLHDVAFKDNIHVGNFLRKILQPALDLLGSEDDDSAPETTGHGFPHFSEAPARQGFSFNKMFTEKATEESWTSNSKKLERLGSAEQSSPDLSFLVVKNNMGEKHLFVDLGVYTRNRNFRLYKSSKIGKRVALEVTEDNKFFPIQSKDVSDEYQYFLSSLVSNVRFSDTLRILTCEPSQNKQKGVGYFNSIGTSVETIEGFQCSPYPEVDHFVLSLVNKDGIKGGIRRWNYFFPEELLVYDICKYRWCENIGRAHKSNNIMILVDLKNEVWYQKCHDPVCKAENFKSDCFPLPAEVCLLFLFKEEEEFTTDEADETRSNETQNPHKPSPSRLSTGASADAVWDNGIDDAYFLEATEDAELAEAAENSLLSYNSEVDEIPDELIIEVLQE
inactive: [2] -0.159 | [3] 0.036 | [17] 0.076 | [4] 0.071 | [18] 0.055 | [19] -0.37 | [5] -0.113 | [7] 0.045 | [9] 0.02 | [10] -0.097 | [12] 0.003 | [20] -0.031 | [14] 0.014 | [15] -0.225

PCBP2 (UniProt F8W0G4)
inactive: [2] -0.009 | [3] 0.01 | [17] 0.044 | [4] 0.033 | [18] 0.125 | [19] -0.006 | [5] 0.192 | [7] 0.028 | [9] 0.087 | [12] 0.358 | [20] -0.069 | [15] -0.223

POLR2M (UniProt Q6EEV4)
Chain of UniProt Q6EEV4 (Q6EEV4 whole entry, looked up): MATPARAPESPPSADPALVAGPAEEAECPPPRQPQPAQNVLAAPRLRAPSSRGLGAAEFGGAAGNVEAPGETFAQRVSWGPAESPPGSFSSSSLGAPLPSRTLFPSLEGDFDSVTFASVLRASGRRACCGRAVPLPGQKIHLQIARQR
inactive: [1] 0.085 | [3] 0.075 | [17] 0.125 | [4] 0.108 | [18] -0.001 | [19] -0.081 | [6] 0.038 | [8] 0.047 | [9] -0.07 | [10] -0.064 | [11] 0.026 | [12] -0.049 | [13] -0.154 | [20] 0.055 | [14] -0.041 | [15] -0.116 | [16] 0.046

PECR (UniProt Q9BY49)
Chain of UniProt Q9BY49 (Q9BY49 whole entry, looked up): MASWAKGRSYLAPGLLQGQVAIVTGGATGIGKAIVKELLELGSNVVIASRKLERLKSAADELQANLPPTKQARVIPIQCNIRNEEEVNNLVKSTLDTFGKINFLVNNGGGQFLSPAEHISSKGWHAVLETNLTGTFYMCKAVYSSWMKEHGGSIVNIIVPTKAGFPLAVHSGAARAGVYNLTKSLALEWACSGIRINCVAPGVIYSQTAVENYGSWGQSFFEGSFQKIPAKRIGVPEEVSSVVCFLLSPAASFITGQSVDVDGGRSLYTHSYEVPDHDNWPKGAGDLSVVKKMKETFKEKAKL
inactive: [18] 0.101 | [19] -0.184 | [20] -0.053

PPP1R11 (UniProt O60927)
Chain of UniProt O60927 (O60927 whole entry, looked up): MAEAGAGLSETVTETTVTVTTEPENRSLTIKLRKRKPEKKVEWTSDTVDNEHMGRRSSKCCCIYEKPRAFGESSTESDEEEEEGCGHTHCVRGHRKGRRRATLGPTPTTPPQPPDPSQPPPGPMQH
inactive: [1] 0.048 | [2] 0.077 | [3] 0.011 | [4] -0.001 | [18] 0.051 | [19] -0.027 | [5] -0.081 | [6] -0.041 | [7] -0.09 | [8] 0.01 | [9] -0.016 | [10] -0.069 | [11] 0.153 | [12] -0.054 | [13] -0.048 | [20] 0.022 | [14] -0.022 | [15] 0.099 | [16] -0.071

NA (UniProt Q4G0T1)
Chain of UniProt Q4G0T1 (Q4G0T1 whole entry, looked up): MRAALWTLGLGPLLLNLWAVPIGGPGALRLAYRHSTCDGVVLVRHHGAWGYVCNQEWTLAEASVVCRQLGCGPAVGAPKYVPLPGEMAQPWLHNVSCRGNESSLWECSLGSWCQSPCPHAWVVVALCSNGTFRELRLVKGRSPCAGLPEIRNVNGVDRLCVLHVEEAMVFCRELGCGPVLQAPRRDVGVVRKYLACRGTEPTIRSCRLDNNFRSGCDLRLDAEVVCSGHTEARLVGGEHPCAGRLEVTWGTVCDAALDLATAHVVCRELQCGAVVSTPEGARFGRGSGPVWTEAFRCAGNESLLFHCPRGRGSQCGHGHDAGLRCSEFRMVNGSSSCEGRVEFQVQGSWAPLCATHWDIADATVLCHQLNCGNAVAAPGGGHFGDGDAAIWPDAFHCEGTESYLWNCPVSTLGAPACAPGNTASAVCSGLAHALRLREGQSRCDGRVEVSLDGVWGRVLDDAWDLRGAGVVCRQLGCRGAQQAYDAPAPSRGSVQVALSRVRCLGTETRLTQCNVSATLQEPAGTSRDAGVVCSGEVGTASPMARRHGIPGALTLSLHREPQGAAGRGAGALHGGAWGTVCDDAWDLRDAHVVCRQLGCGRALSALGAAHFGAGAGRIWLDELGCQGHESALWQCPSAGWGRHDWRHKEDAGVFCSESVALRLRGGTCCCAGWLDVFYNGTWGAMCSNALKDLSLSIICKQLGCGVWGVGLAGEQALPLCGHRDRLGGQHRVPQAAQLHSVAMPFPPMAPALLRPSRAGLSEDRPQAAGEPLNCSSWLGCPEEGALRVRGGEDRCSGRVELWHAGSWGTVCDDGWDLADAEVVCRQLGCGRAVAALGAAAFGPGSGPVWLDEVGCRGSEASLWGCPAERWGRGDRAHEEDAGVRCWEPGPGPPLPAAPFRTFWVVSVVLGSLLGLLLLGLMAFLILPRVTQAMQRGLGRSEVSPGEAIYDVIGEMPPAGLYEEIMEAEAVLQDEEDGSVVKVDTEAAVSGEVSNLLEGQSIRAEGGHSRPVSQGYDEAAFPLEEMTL
inactive: [1] -0.132 | [2] -0.272 | [3] -0.115 | [4] -0.062 | [10] 0.023 | [11] -0.044 | [12] 0.035 | [13] -0.015 | [14] 0.042 | [16] 0.034

PPP1R12B isoform 6 (UniProt O60237)
inactive: [2] 0.081 | [3] 0.006 | [17] -0.046 | [4] 0.016 | [18] -0.011 | [19] 0.145 | [6] 0.072 | [8] -0.079 | [9] 0.017 | [10] -0.347 | [12] 0.036 | [20] -0.015 | [14] 0.047 | [15] 0.05

PRRG1 (UniProt O14668)
Chain of UniProt O14668 (O14668 whole entry, looked up): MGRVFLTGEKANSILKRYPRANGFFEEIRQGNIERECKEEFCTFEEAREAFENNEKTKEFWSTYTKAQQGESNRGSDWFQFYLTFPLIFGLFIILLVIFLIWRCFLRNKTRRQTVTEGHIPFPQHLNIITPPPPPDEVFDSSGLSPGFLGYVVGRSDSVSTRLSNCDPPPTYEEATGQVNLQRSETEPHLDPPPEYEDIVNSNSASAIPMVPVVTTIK
inactive: [2] -0.032

PPP2CA (UniProt E7ESG8)
inactive: [5] 0.139 | [7] -0.034

PTK2B (UniProt Q14289)
inactive: [2] -0.071 | [17] 0.315 | [4] -0.063 | [18] -0.048 | [19] -0.007 | [5] 0.093 | [6] 0.103 | [7] -0.056 | [8] -0.075 | [9] -0.043 | [11] -0.026 | [12] -0.034 | [20] 0.019 | [15] 0.098 | [16] -0.05
active: [3] 0.401 | [13] 0.385

PHGDH, A0A286YFE1
inactive: [4] -0.19 | [6] -0.114 | [8] -0.214 | [9] 0.114 | [12] 0.244 | [15] -0.313

PUF60 isoform 2 (UniProt Q9UHX1)
Chain of UniProt Q9UHX1 (Q9UHX1 whole entry, looked up): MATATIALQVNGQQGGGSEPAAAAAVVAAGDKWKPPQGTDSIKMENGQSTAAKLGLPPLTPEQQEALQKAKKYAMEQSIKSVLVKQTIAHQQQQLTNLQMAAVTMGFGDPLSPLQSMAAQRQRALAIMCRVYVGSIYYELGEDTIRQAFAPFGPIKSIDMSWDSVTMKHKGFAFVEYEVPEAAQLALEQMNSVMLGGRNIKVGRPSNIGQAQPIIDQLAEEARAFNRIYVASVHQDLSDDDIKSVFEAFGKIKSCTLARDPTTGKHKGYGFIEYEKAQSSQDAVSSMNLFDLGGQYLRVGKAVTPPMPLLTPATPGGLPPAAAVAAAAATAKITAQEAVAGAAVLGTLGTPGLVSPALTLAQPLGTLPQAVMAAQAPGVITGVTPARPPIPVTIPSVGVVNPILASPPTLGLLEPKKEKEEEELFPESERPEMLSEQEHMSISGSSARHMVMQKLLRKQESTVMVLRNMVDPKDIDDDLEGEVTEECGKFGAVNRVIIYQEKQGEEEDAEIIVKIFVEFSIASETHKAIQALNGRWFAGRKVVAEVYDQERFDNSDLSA
active: [11] 1.05
inactive: [1] 0.223 | [2] 0.003 | [3] 0.264 | [17] 0.108 | [18] 0.039 | [19] -0.12 | [5] -0.076 | [6] 0.038 | [7] 0.044 | [8] -0.038 | [9] -0.003 | [10] 0.005 | [13] -0.09 | [20] -0.161 | [14] -0.058 | [15] -0.006 | [16] -0.09

PNPLA4 (UniProt P41247)
Chain of UniProt P41247 (P41247 whole entry, looked up): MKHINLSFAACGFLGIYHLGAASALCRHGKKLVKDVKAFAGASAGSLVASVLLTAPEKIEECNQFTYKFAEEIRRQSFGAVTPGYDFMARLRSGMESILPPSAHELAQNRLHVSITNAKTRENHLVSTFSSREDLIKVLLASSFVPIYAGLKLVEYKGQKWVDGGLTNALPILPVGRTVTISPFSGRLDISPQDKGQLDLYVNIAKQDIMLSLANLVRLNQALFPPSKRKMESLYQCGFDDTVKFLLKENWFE
inactive: [1] 0.074 | [2] 0.147 | [17] -0.148 | [4] -0.17 | [18] -0.076 | [19] 0.125 | [10] -0.098 | [11] 0.121 | [12] 0.021 | [13] -0.019 | [20] -0.011 | [16] -0.138
active: [14] 0.825

PTK2 isoform 2 (UniProt Q05397)
inactive: [3] 0.003 | [4] 0.018 | [18] -0.058 | [19] -0.129 | [6] 0.053 | [8] 0.049 | [9] 0.067 | [12] 0.298 | [20] 0.125 | [15] -0.087

PRKD3 (UniProt O94806)
active: [11] -0.643
inactive: [1] -0.308 | [2] -0.014 | [3] -0.066 | [17] 0.059 | [18] 0.077 | [19] 0.233 | [5] 0.139 | [6] 0.087 | [7] -0.051 | [8] 0.031 | [9] 0.019 | [10] -0.199 | [13] 0.423 | [20] 0.092 | [14] -0.075 | [15] -0.086 | [16] 0.46

PPP1R14C (UniProt Q8TAE6)
Chain of UniProt Q8TAE6 (Q8TAE6 whole entry, looked up): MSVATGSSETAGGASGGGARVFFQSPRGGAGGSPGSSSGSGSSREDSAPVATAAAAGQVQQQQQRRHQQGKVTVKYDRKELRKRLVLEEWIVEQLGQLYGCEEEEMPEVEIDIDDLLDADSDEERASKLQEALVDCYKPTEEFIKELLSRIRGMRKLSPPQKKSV
active: [13] 0.358
inactive: [1] -0.045 | [2] -0.033 | [17] -0.002 | [4] -0.14 | [18] 0.064 | [19] 0.014 | [5] -0.044 | [6] -0.04 | [7] 0.032 | [8] -0.044 | [9] -0.025 | [11] -0.022 | [12] 0.121 | [20] 0.08 | [15] 0.041 | [16] 0.336

PREP (UniProt H0Y5Y0)
inactive: [1] 0.082 | [6] 0.03 | [8] -0.029 | [11] -0.304 | [13] 0.113 | [16] -0.153

PIP5K1A (UniProt Q99755)
Chain of UniProt Q99755 (Q99755 whole entry, looked up): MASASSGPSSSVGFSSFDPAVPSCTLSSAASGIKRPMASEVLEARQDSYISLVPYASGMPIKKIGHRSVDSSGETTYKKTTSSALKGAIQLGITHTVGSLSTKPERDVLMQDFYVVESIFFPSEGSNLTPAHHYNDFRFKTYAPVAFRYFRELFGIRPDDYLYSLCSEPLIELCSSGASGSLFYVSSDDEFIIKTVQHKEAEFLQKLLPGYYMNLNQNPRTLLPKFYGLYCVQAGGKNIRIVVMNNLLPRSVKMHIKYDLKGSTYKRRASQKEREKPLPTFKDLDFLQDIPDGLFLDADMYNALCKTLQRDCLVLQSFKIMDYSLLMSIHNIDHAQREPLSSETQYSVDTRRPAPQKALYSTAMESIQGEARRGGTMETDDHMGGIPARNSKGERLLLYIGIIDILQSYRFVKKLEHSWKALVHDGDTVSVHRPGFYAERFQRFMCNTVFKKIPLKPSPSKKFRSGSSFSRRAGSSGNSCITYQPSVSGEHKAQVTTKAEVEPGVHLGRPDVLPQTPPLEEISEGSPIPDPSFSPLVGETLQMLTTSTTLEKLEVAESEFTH
inactive: [1] 0.077 | [2] -0.043 | [3] 0.027 | [4] -0.074 | [5] -0.121 | [6] -0.023 | [7] -0.024 | [8] -0.117 | [9] 0.07 | [10] -0.168 | [11] 0.03 | [12] -0.043 | [13] -0.013 | [14] 0.093 | [15] -0.062 | [16] -0.034

PPME1 (UniProt Q9Y570)
Chain of UniProt Q9Y570 (Q9Y570 whole entry, looked up): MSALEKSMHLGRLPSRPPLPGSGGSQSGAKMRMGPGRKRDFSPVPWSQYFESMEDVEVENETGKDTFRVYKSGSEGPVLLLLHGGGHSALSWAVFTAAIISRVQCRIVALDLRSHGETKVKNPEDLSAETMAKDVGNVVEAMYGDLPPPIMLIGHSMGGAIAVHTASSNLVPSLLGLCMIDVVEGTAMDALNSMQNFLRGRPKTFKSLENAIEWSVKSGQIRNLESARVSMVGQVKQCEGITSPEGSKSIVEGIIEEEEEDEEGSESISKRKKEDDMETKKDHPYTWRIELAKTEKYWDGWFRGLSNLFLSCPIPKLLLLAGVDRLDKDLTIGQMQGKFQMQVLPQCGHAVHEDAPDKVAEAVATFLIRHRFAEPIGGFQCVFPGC
inactive: [3] 0.125 | [4] -0.065 | [18] -0.029 | [19] -0.059 | [6] 0.014 | [8] 0.002 | [9] 0.038 | [12] -0.017 | [20] 0.072 | [15] -0.081

PDE4DIP (UniProt E9PS60)
active: [11] -0.688
inactive: [1] -0.111 | [3] -0.02 | [17] 0.056 | [4] -0.089 | [18] -0.059 | [19] -0.039 | [5] 0.013 | [7] 0.005 | [10] -0.034 | [12] -0.077 | [13] 0.233 | [20] -0.026 | [14] 0.075 | [16] 0.147

PCBP2 (UniProt F8VRH0)
inactive: [1] -0.1 | [2] 0.067 | [3] -0.123 | [5] 0.231 | [6] 0.096 | [7] 0.045 | [8] -0.148 | [10] 0.023 | [11] -0.116 | [13] -0.042 | [14] -0.01 | [16] 0.072

PICALM (UniProt H0YCY1)
inactive: [3] -0.018

PHOSPHO2 (UniProt C9JD35)
inactive: [18] 0.018 | [19] -0.36 | [10] 0.02 | [20] 0.234 | [14] -0.084

Reference: the supplement of paper PMC10849652
